Experimental findings from PubChem BioAssay AID624273 (Broad Institute, 2012) are described below.

Screen size: about 1,000 compounds; about 230 (23%) were called active. Not shown: some 1% with an inconclusive outcome. The rule behind the calls is not given here. Some of the results follow. Measured potencies and affinities stand elsewhere.

Chain of Long-chain-fatty-acid--AMP ligase FadD28 (Mycobacterium tuberculosis (strain ATCC 25618 / H37Rv)) (P9WQ59 whole entry, looked up): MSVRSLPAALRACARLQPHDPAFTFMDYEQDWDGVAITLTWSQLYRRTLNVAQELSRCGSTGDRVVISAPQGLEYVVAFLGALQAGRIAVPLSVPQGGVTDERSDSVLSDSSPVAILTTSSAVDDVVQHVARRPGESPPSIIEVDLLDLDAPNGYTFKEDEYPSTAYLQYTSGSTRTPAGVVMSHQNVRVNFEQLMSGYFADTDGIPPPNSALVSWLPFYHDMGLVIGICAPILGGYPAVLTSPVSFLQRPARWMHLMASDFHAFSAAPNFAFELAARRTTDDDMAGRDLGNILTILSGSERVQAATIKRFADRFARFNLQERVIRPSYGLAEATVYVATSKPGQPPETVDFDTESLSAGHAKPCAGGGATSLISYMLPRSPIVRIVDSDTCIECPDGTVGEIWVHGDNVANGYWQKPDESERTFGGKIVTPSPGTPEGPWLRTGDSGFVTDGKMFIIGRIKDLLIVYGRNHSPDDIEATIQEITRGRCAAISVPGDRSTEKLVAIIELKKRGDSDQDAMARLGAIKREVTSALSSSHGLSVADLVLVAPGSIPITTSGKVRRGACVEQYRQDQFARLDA

The experiment addresses Long-chain-fatty-acid--AMP ligase FadD28 (Mycobacterium tuberculosis (strain ATCC 25618 / H37Rv)) (UniProt P9WQ59). The experiment can be described thus: inhibitors of FadD28 bisubstrate probe binding, dose response, biochemical, fluorescence polarization, cherry-pick (AID 624273). The following applies: series mostly up to 50 µM; activity change, negative = inhibition: at the top concentration.
For the compound `Nc1ccccc1C#Cc1ccc([N+](=O)[O-])cc1`, the “activity change, negative = inhibition” value is -6.75% (inactive).
The same measure for `Cc1cccnc1C(NC(=O)C1CCN(CCCc2ccccc2)CC1)c1ccc(Cl)cc1` (stereo unspecified): -2.31% (inactive).
In the case of `CON(C)C(=O)c1ccccc1N(C)C(=O)OC(C)(C)C`, the “activity change, negative = inhibition” value is -0.108% (inactive).
As for `O=C(CSc1nnc(Cc2ccccc2)o1)c1ccc2c(c1)OCO2`, the figure is -8.26% (inactive); as for `CC1CCN(S(=O)(=O)c2ccc(NC(=O)Cn3nnc(-c4ccccc4F)n3)cc2)CC1`, -2.23% (inactive); as for `O=C(CSc1ccc(-c2nc3ccccc3[nH]2)cn1)Nc1ccc(S(=O)(=O)NC2CC2)cc1`, -1.38% (inactive).
The same measure for `Cc1ccc(NC(=O)COC(=O)c2cccc(S(=O)(=O)N3CCCCCC3)c2)cc1`: -3.13% (inactive).
The same measure for `Cc1ccc(C)c(OCCC(=O)OCC(=O)Nc2cccc(S(=O)(=O)N3CCCC3)c2)c1`: 8.54% (inactive); for `CC(Sc1nnc(CNc2cccc3ccccc23)n1-c1ccccc1)C(=O)N/N=C/c1ccco1` (stereo unspecified): -0.168% (inactive); for `Cc1cc(C)c2sc(N(CCCN(C)C)C(=O)c3ccc(S(=O)(=O)N4CCCc5ccccc54)cc3)nc2c1`: -2.43% (inactive).
For the compound `CC1(C)Oc2ccc3ccc(=O)oc3c2/C(=C/O)C1=O`, the “activity change, negative = inhibition” value is -0.411% (inactive).
The same measure for `COc1ccc(C2NC3=C(CCC3)C3(C#N)C4(N=C(N)C23C#N)OCCO4)cc1` (stereo unspecified): -11% (inactive).
The same measure for `O=C(Cc1ccc(Cl)cc1)Nc1ccc(N2CCN(C(=O)c3ccco3)CC2)c(Cl)c1`: -3.35% (inactive).
On to `Cc1nn(-c2ccccc2)c(Cl)c1/C=N/NC(=O)c1cccnc1`, for which the “activity change, negative = inhibition” value was 6.19% (inactive).
The same measure for `CCOC(=O)c1c(C)nc2sc3c(=O)n(-c4ccc(C(C)=O)cc4)cnc3c2c1-c1ccc(OC)cc1`: 2.06% (inactive).
As for `C=CCOc1ccc(C2OC34CCCCC3C(C#N)(C#N)C2(C#N)C(=N)O4)cc1` (stereo unspecified), the figure is -3.77% (inactive).
In the case of `N/C(CSc1ccc(Cl)cc1)=N\NC(=O)c1ccncc1`, the “activity change, negative = inhibition” value is -6.22% (inactive).
As for `Cc1c(NC(=O)c2ccc3ncccc3c2)c(=O)n(-c2ccccc2)n1C`, the figure is -5.27% (inactive).
The same measure for `COC(=O)c1cc(C)nc2c1C(=O)C(=O)C=C2N1CCOCC1`: -21% (inactive); for `Cc1ccc(OCCC(=O)OCC(=O)c2c(N)n(CC(C)C)c(=O)n(C)c2=O)cc1`: -11% (inactive); for `CCC(=O)c1cccc(-c2ccccc2)c1CC`: -0.468% (inactive).
As for `COc1cc(OC)c(C2=NOC(C(=O)Nc3c(C)n(C)n(-c4ccccc4)c3=O)C2)cc1Cl` (stereo unspecified), the figure is -5.34% (inactive); as for `COc1ccc(CN(C)C(=O)c2ccc(OCC(=O)Nc3cccc(C(F)(F)F)c3)c(OC)c2)c(OC)c1`, -1.66% (inactive).
In the case of `CCCCOc1ccc(Nc2cc(Cl)ccc2C(=O)O)cn1`, the “activity change, negative = inhibition” value is 0.048% (inactive).
Take `N#CCC(=O)Nc1ccc(C(=O)OCC(=O)Nc2cccc(C(F)(F)F)c2)cc1`: the “activity change, negative = inhibition” value was -17.3% (inactive).
`Cc1ccc(NC(=O)CN2C(=O)S/C(=C/c3ccc(-c4cc(C(=O)O)ccc4C)o3)C2=O)cc1C`: the “activity change, negative = inhibition” value is -1.88% (inactive).
